Results taken from PubChem BioAssay (NCI).
This is part of a sample that, as a whole, favours compounds with a hit. Of some 83,000 tested, about 20% had one in any assay.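 The endpoint reported here, percent growth, reads 100 for growth as untreated, 0 for no net growth and -100 for all cells dead.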 Unmarked numbers belong to inactive results. Active and inactive are the calls of the source.

Each molecule was assayed on KM12 colon (assay: NCI-60 one-dose screen, 48 h (100 = growth as untreated, 0 = no growth, -100 = all killed)). Details: 10 µM unless noted.
Procedure: Growth inhibition of the KM12 human tumor cell line is measured as a screen for anti-cancer activity. Cells are grown in 96 well plates and exposed to the test compound for 48 hours. Compounds are tested at a single concentration, which is 10^-5 M for most compounds. The reported endpoint is percent growth (GI% or GIPRCNT), where numbers from 0 - 100% represent growth inhibition, and numbers from -100% - 0 represent cell death. For example, a value of 40 represents 60% growth inhibition. A value of 0 means no net growth occurred over the course of the experiment. A value of -40 indicates 40% of cells at the beginning of the experiment died by the end of the experiment. A value of -100 means all cells are dead at the end of the experiment.
NCI-60 Human Tumor Cell Lines Screen was performed using the standard one-dose NCI protocol, which is described in more detail at https://dtp.cancer.gov/discovery_development/nci-60/default.htm.
Compounds with GIPRCNT values below 10 were considered active. Activity score was based on GIPRCNT using the following formula: […]
Score is 0 for GIPRCNT values of 100 or above, 50 for GIPRCNT values of 0, and 100 for GIPRCNT values of -100.
Nc1nc2ccccc2c2c1S(=O)(=O)c1ccc(Cl)cc1C2=O showed a growth of 18.4%.
In the case of O=C(CSc1nnc(-c2cnccn2)n1-c1ccccc1)c1ccc(Cl)cc1, the growth was 94.8%.
With COc1cc2oc(-c3cccc(NC(=O)c4ccccc4)c3)cc(=O)c2c(OC)c1OC the growth was 64.4%.
Work on Cc1cn(-c2cc(NC(=O)c3cccc(C#Cc4cccc5[nH]nc(N)c45)c3)cc(C(F)(F)F)c2)cn1 yielded a growth of 20.6%.
For N#CC1=C(c2ccccc2)Nc2c(c(-c3ccc(Cl)cc3)nn2-c2ccccc2)C12C(=O)Nc1ccc(Cl)cc12 (stereo not given), the growth was 83%.
Clc1cccc(Nc2ncnc3ccc(-c4cnc5[nH]ccc5c4)cc23)c1 showed a growth of 72.6%.
In the case of COCCn1cc(-c2nc(-c3cc4cccnc4[nH]3)cs2)c2cc(OC)ccc21, the growth was 1.17% (active).
For COC(=O)CC[C@H](C)[C@H]1CC[C@H]2[C@@H]3CC[C@@H]4CC5(CC[C@]4(C)[C@H]3CC(=O)[C@]12C)Nc1ccccc1NC5=NC(C)(C)C (stereo not given in full), the growth was 83%.
NC(=O)c1cc(I)ccc1NC(=O)/C=C/c1ccccc1 was tested, and the growth was 8.98% (active).
Molecule O=C1/C(=C/c2ccccc2Br)COc2ccc(O)cc21 has a growth of 23.9%.
For CN1CCc2nc3sc(C(N)=O)c(N)c3c(-c3cccs3)c2C1, the growth was 6.55% (active).
O=C(CN1CCCCC1)Nc1nc(-c2cc3ccccc3oc2=O)cs1 was tested, and the growth was 99.9%.
COc1ccc(/C=C(\C#N)n2nnc3cc(F)c(F)cc32)cc1 showed a growth of 34%.
In the case of CCCC/C=C/[C@@H]1C[C@H]1CCO, the growth was 103%.
NC(=O)c1c(NC(=O)c2ccc3ccccc3c2)sc2c1CCC(=O)C2 showed a growth of 34.9%.
O=C(/C=C/c1cccs1)Nc1ncc(Cc2ccccc2F)s1 gave a growth of 16.7%.
COCCOc1cc2ncnc(N3CCN(c4ncc(S(=O)(=O)N5CCCCC5)cn4)CC3)c2cc1OCCOC was tested, and the growth was 97.6%.
Molecule COc1c(B(O)O)cccc1-c1cc(C)c2c(ccc3[nH]ncc32)n1 has a growth of 83.1%.
For N#Cc1c(-c2ccccc2)cc(-c2ccccc2)n(CCCC(=O)Nc2ccccc2N)c1=O, the growth was 42.3%.
For N#C/C(=C\c1c(-c2ccccc2)[nH]c2ccccc12)C(N)=O, the growth was 47.9%.
Work on CC(C)c1ccc(C(=O)Nc2nc3ccc(O)c(CN(C)C)c3s2)cc1 yielded a growth of 36%.
CCOC(=O)C1=C(c2ccccc2)N=C2SC=C(c3ccc(Cl)cc3)N2C1c1ccc(Cl)cc1 (stereo not given) gave a growth of 72.5%.
Oc1c(Br)cc(Br)c2ccc(Cn3cc(-c4ccccc4C(F)(F)F)nn3)nc12 was tested, and the growth was 100%.
CC(=O)n1nc(C(=O)OC(C)(C)c2ccccc2)c2ccccc21 showed a growth of 94.7%.
In the case of CCn1c(SCC(=O)N/N=C(\C)c2ccc(Cl)cc2)nc2c1c(=O)n(C)c(=O)n2C, the growth was 101%.
With O=C(O)c1cn(C2CC2)c2cc(N3CCN(C(=O)N(c4ccccc4)c4nc(-c5ccccc5)cs4)CC3)c(F)cc2c1=O the growth was 5.03% (active).
Molecule Cc1ccc(Nc2cc(N)nc(N)n2)cc1Cl has a growth of 93%.
Molecule Cc1ccc(NC(=O)c2sc3nc(C)c(Br)c(C)c3c2N)cc1 has a growth of 74.8%.
In the case of Cc1ccc(C(=O)c2ccc(CC(=O)N/N=C/c3ccccc3O)n2C)cc1, the growth was 80.4%.
O=C1C(Cl)=C(NCCCCCCNC2=C(Cl)C(=O)c3ccccc3C2=O)C(=O)c2ccccc21 gave a growth of 98.1%.
O=C(/C=C(/C=C/c1ccc2[nH]ccc2c1)OB(F)F)/C=C/c1ccc2[nH]ccc2c1 was tested, and the growth was -5.34% (active).
Oc1c(I)cc(I)cc1CNCc1ccccn1 showed a growth of 41.1%.
Work on N#Cc1c(-c2ccccc2)cc(-c2ccc(Nc3nc(Nc4ccc(Cl)cc4)nc(Nc4ccc(Cl)cc4)n3)cc2)nc1N yielded a growth of 50.1%.
For N#CSc1c[nH]c2cccc(/C=C/C(=O)/C=C(/C=C/c3cccc4[nH]cc(SC#N)c34)OB(F)F)c12, the growth was 11.7%.
CCOC(=O)Cc1cnc(N/N=C(\C)c2cc3ccccc3o2)s1 was tested, and the growth was 96.3%.
In the case of CCN(CC)S(=O)(=O)c1ccc(S(=O)(=O)N2CCC[C@@H](C(=O)N3CCN(c4nc(C(C)C)no4)CC3)C2)cc1, the growth was 77.4%.
Molecule CCN(CC)CCn1c2ccc(OC)cc2c2sc3cc(OC)ccc3c(=O)c21 has a growth of 22.4%.
CCO/C=N/C1=C(C#N)C(c2ccc(Cl)cc2)c2sc3c(F)cccc3c2O1 (stereo not given) gave a growth of 42.2%.
Molecule C=CCSc1nnc(NC(=O)CCl)s1 has a growth of 95.3%.
CS(=O)(=O)c1ccc(-c2cnn3ccc(-c4cccc(S(=O)(=O)C5CC5)c4)nc23)cc1 showed a growth of 62%.
